Assay results as given in PubChem BioAssay (Tox21).
Records with an inconclusive call do not appear. Unmarked numbers belong to inactive results. The source made the active and inactive calls. Calls follow the shape of the dose curve; as a rule, active = well fitted inhibition curve with a large enough effect in the repeat runs; inconclusive = weak or mixed curves, or effect the other way; inactive = no such curve, though single readings can be large or run the other way.

target: Nuclear receptor ROR-gamma (Homo sapiens) (UniProt P51449); test: qHTS assay to identify small molecule antagonists of the retinoid-related orphan receptor gamma (ROR-gamma) signaling pathway (AID 1159521; also: top concentration of the series differs between compounds; nearly all actives have a fitted effect of over 50% in size); details: Tet-on RORgamma CHO cells, RORE-luciferase, 16 h; series mostly up to 42.5 µM; activity change, negative = inhibition: at the top concentration
Description: U.S. Tox21 Program National Center for Advancing Translational Sciences [NCATS] NIH Chemical Genomics Center [NCGC] U.S. Environmental Protection Agency [EPA] National Institutes of Environmental Health Sciences [NIEHS] National Toxicology Program [NTP] U.S. Food and Drug Administration [FDA] Tox21 Assay Overview: Nuclear steroid hormone receptors are involved in many biological processes including inflammatory responses, cell proliferation, and apoptosis. Environmental factors or compounds disrupting these nuclear receptor pathways and gene expression may promote susceptibility to immunotoxicants and autoimmune diseases. One important group of these expression factors are the retinoid-related orphan receptors. To assess compounds that may interfere with the retinoid-related orphan receptor gamma (ROR-gamma) transcription factor, a cell-based luciferase assay was used. The CHO cell-based assay utilizes a TET-inducible ROR expression factor and ROR response element-LUC reporter gene. Reporter gene activity was induced using Doxycycline Hyclate and measured after 16 hr incubation. Tet-on ROR gamma CHO cells were used to screen against the Tox21 10K compound library for ROR gamma antagonists by quantification of decreased reporter gene activity in terms of decreased luminescence.
Tox21 Assay Protocol Summary: Tet-on ROR gamma CHO cells were dispensed at 1,000 cells in 4 uL of culture medium per well into white wall/solid bottom 1536-well plates using a Multidrop Combi (Thermo Scientific, Waltham, MA) dispenser. Following incubation at 37 C and 5% CO2 for 4 hr, 23 nL of compounds dissolved in DMSO, positive controls or DMSO only were transferred by a Pintool station (Kalypsys, San Diego, CA) and after 2 hr incubation at 37 C, one ul of 1 uM (final concentration) of Doxycycline Hyclate was added to all the wells by using a Flying Reagent Dispenser (FRD) (Aurora Discovery, San Diego, CA). After 16 hr incubation at 37 C and 5% CO2, 5 uL of ONE-Glo reagent (Promega Corporation, Madison, WI) was added to each assay plate using FRD. After 30 min incubation at room temperature, luminescence was quantified on a ViewLux plate reader (Perkin Elmer, Waltham, MA).
% is scaled to controls: 0 for no effect and ±100 for the full control effect.

Compared with C=C1CC[C@H]2C[C@@H]1C2(C)C, CC1=CC(C)C(C=O)CC1 (stereo not given) is lower in “activity change, negative = inhibition” value: 7.9% [at 92.4 µM] for the first, -4.05% [at 92.4 µM] for the second.

Compared with CC(C)CNCC(C)C, CC(C)NC(=O)NC(C)C is higher in “activity change, negative = inhibition” value: -2.99% [at 92.4 µM] for the first, -0.367% [at 92.4 µM] for the second.

First: Cc1ccc(C#N)cc1
Second: O=C(O)CNC(=O)c1ccc([N+](=O)[O-])cc1
The “activity change, negative = inhibition” value of the first is lower: 0.0158% [at 92.4 µM] for the first, 29.9% [at 92.4 µM] for the second.

Going from CCc1ccc(O)c(OC)c1 to N=C(N)c1ccccc1, the “activity change, negative = inhibition” value rises from 0.221% [at 92.4 µM] to 6.48% [at 92.4 µM].

Compared with C=CCCCCCCCCC=O, CCCCCCCCCCCC is lower in “activity change, negative = inhibition” value: 0.543% [at 92.4 µM] for the first, -1.68% [at 92.4 µM] for the second.

Compared with C1OCOCO1, O=C1CCCC(=O)C1 is higher in “activity change, negative = inhibition” value: -14.8% [at 92.4 µM] for the first, 11.8% [at 92.4 µM] for the second.

First: ClC(Cl)(Br)Br
Second: CC(C)(C)NCCNC(C)(C)C
The “activity change, negative = inhibition” value of the first is lower: -2.52% [at 92.4 µM] for the first, 7.28% [at 92.4 µM] for the second.

Compared with CC/C=C\CC/C=C/C(OCC)OCC, CCOC(=O)C(=O)OCC is lower in “activity change, negative = inhibition” value: 11.8% [at 92.4 µM] for the first, -0.548% [at 92.4 µM] for the second.

Compared with CCCCCCOC(=O)CCCCC(=O)OCCCCCC, COC(C)(C)CCCC(C)CC=O (stereo not given) is lower in “activity change, negative = inhibition” value: 24.9% [at 92.4 µM] for the first, -3.82% [at 92.4 µM] for the second.

First: CC(=O)CC(C)(C)C1CCCCC1
Second: O=c1n(CCO)c(=O)n(CCO)c(=O)n1CCO
The “activity change, negative = inhibition” value of the first is lower: -4.97% [at 92.4 µM] for the first, 0% [at 92.4 µM] for the second.

First: Cc1cc2c(cc1S(N)(=O)=O)S(=O)(=O)CCC2
Second: COc1ccc2c(c1)CCCC2=O
The “activity change, negative = inhibition” value of the first is higher: 19.1% for the first, 16.1% for the second.

Compared with CCn1nc(C(=O)O)c(=O)c2cc3c(cc21)OCO3, CCN1CCC[C@H]1CNC(=O)c1c(O)c(Cl)cc(Cl)c1OC is lower in “activity change, negative = inhibition” value: 1.67% for the first, -0.343% for the second.

Compared with NCCc1cnc[nH]1, O=c1cc(CO)occ1O is lower in “activity change, negative = inhibition” value: 40% for the first, 7.53% for the second.

First: Cc1nc2c([nH]1)c(=O)n(C)c(=O)n2Cc1ccco1
Second: CCOC(=O)Nc1ccc(NCc2ccc(F)cc2)nc1N
The “activity change, negative = inhibition” value of the first is higher: 78.5% for the first, -6.2% for the second.

Compared with COc1nc(N)nc2c1ncn2[C@@H]1O[C@H](CO)[C@@H](O)[C@@H]1O, CCN(CC)CCNC(=O)c1cc(S(C)(=O)=O)ccc1OC is lower in “activity change, negative = inhibition” value: -15.6% for the first, -16% for the second.

Compared with CN1CC(=O)NC1=N, CCOC(=O)c1cccc(N)c1 is higher in “activity change, negative = inhibition” value: 14.3% for the first, 42.2% for the second.

Compared with C[N+](C)(C)CC(O)CC(=O)[O-] (stereo not given), CC(C[N+](C)(C)C)OC(N)=O (stereo not given) is higher in “activity change, negative = inhibition” value: -6.2% for the first, 24.7% for the second.

Compared with COc1ccc(CCN(C)CCCC(C#N)(c2cc(OC)c(OC)c(OC)c2)C(C)C)cc1OC (stereo not given), Oc1ccc(C2CNCCc3c2cc(O)c(O)c3Cl)cc1 (stereo not given) is higher in “activity change, negative = inhibition” value: 1.07% for the first, 3.95% for the second.

With NC(CSCC(=O)O)C(=O)O (stereo not given) the “activity change, negative = inhibition” value was 20.7%.

COC(=O)c1c(Cl)c(Cl)c(C(=O)OC)c(Cl)c1Cl was tested, and the Potency was “inactive”.
With C[N+](C)(C)CCCCCC[N+](C)(C)C the Potency was “inactive”.

NCCCNCCSP(=O)(O)O gave an activity change, negative = inhibition of 18.8% [at 8.39 µM].
